Sampled rows, rich in hits. Any-hit rate of the full collection: about 21%.
CHX counter – affects cycloheximide protein synthesis inhibition readout, counter-screen | cell reporter, cycloheximide protein synthesis inhibition counterscreen | max response, % | actives 12% (n = 300,000); in the data active = max response mostly above about 13%, no sharp cut-off; inactive = mostly below about 14%; also: read at 38.3 µM for the half of the compounds with a filed dose
HCMV antiviral – inhibitors of human cytomegalovirus; HFF cells, HCMV-luciferase reporter, 72 h; hits give low values; activity change, negative = inhibition, % at 57.5 µM; actives 4.5% (n = 410,000); in the data active = activity change below about -60%; inconclusive = no clear call, values can overlap the other calls; inactive = above about -39%
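Two compound doses tested in HFFs infected with HCMV-luciferase, MOI 1 PFU/cell, 72 h at 37C. Lysate luminescence read with OneGlo; data normalized against buffer-only and 10uM Salinomycin inhibitor controls.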
HCV inhibitor – blocks hepatitis C virus; actives 3.4% (n = 340,000); Potency, µM (doses to about 41.8 µM), actives largely listed as inhibitors; Huh7.5.1 HCVcc-Cre infection, luciferase reporter, 44 h
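Antiviral activity was scored by luciferase reporter output from cells infected with HCVcc-Cre (~0.5 moi) in presence of compound, 44 h infection period, cells seeded 1,000/well 4 h prior.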
Pf growth 48h – inhibits P. falciparum growth in the first generation, 48 h; actives 5.9% (n = 310,000); P. falciparum luciferase growth in erythrocytes, 48 h; Potency, µM (series often up to 28.7 µM), usual class: inhibitors
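First compound was added to culture medium, then infected red cells at 0.1% parasitemia and 2% hematocrit (final). After incubation at 37 C under 5% CO2, luciferase detection reagent was dispensed and light output recorded.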
Shiga toxin inh – blocks Shiga toxin action in Vero cells; Vero cells, Shiga toxin protein synthesis inhibition reporter; inhibition, % at 38.7 µM; actives 9.2% (n = 290,000); AID 2315; in the data active = inhibition mostly above about 28%, no sharp cut-off; inactive = mostly below about 43%
Pf growth 96h – inhibits malaria parasite growth, 96 h; Potency, µM (titrated, usually from 28.7 µM), most hits filed as inhibitors; actives 6.9% (n = 320,000); P. falciparum luciferase reporter growth, 96 h
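96 h incubation, 37 C, 5% CO2, of luciferase-reporter P. falciparum-infected RBCs (2% hematocrit, 0.05% parasitemia final) with test compounds; endpoint luminescence.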
A number is an active result; . = inactive; ? = inconclusive; / = not tested or not shown; [ ] = another dose, or the depositor's remark. Unless noted, calls follow the shape of the dose curve; as a rule, active = well fitted inhibition curve with a large enough effect; inconclusive = small, poorly fitted or top-dose-only effect, or another doubt; inactive = no such curve, though single readings can be large or run the other way.

SMILES | CHX counter | HCMV antiviral | HCV inhibitor | Pf growth 48h | Shiga toxin inh | Pf growth 96h
Cc1ccccc1N(C)S(=O)(=O)c1nnc(NC(=O)c2ccco2)s1 | . | . | . | . | . | ?
Cc1ccc(C)c(N2CCN(C(c3ccccc3)c3nnc(-c4ccccc4F)o3)CC2)c1 (stereo not given) | / | . | / | / | / | /
CN=C1S/C(=C\c2ccc(O)c(OC)c2)C(=O)N1C | / | . | . | / | / | /
O=C1Nc2ccccc2Oc2cc(Oc3ccccc3)ccc21 | / | . | / | ? | / | .
COc1ccc(-n2ncc(C(C)NS(=O)(=O)c3cc(C)sc3C)c2C)cc1 (stereo not given) | / | . | / | / | / | /
CCS(=O)(=O)N1Cc2cc(C(=O)N(C)C)nc(-c3cccc(-c4ccc(F)cc4)c3)c2[C@@H]1CCO | / | . | / | / | / | /
C[C@H](NC(=O)c1ccccn1)C(O)c1nc2ccccc2[nH]1 (stereo not given in full) | / | . | / | / | / | /
COc1ccc(-n2nnc(-c3nsc(NC(=O)c4cccc(C)c4)n3)c2C)cc1OC | / | -100 | / | / | / | /
COc1cccc2nc3c(C(=O)NCCN(C)C)cccc3cc12 | / | -101.5 | ? | / | / | /
Cn1c(=O)c2cc(NC(=S)NC3CCCCC3)ccc2n1C/C=C/c1ccccc1 | / | . | / | / | / | /
Cc1onc(C(=O)Nc2sc3c(c2C#N)CCCC3)c1[N+](=O)[O-] | 33.4 | ? | . | . | 81.5 | .
CC(=O)c1cccc(OCc2cc(C(=O)NC3CCN(Cc4ccccc4)CC3)no2)c1 | . | ? | ? | . | . | 11.7µM
COC(=O)c1ccccc1NC(=O)CCCn1nc(C)c2c(C)n(-c3ccccc3)nc2c1=O | . | ? | . | ? | . | 15µM
O=C(CNc1cccc2ccccc12)N/N=C/c1cccc(Oc2ccccc2)c1 | . | -60.7 | . | ? | . | ?
O=C1c2[nH]nc(-c3ccccc3O)c2C(c2ccc(Cl)cc2)N1CCc1ccccc1 (stereo not given) | / | -95 | / | / | / | /
C=CCn1cccc(C(=O)Nc2ccc(OC)c(OC)c2)c1=O | . | . | . | . | . | .
COc1cc2ncnc(Nc3ccc(F)c(Cl)c3)c2cc1OCCCN1CCOCC1 | / | / | / | 0.54µM | / | /
COc1ccccc1OCCC(=O)N1CCN(c2ccccc2OC)CC1 | . | . | . | . | . | .
CCN1c2ccccc2NC2N=C(OC)C(c3ccccc3)C21 (stereo not given) | 18.1 | / | . | ? | . | /
C/C(=N\N=C1\NC(=O)C(CC(=O)O)S1)c1ccccn1 (stereo not given) | . | . | . | 10µM | . | 1.2µM
COCCn1c(-c2ccc(Cl)cc2)nc2c(c(=O)c3ccccc3n2C)c1=O | . | ? | . | ? | . | 8.3µM
O=C(OCc1nc2ccsc2c(=O)[nH]1)c1ccc(Cl)s1 | / | . | . | . | / | .
O=C(NNC(=O)c1cc(Br)c(Br)s1)c1csc(N2CCOCC2)n1 | / | . | . | ? | / | .
COc1ccc(S(=O)(=O)NN(C)C(=O)c2nn(-c3ccccc3)ccc2=O)cc1 | . | . | . | ? | . | 5.9µM
CC(=O)n1cc(N(C(=O)CCl)c2ccc(Cl)cc2)c2ccccc21 | 26.6 | / | 3.55µM | 2.33µM | 60.9 | ?
SMILES | CHX counter | HCMV antiviral | HCV inhibitor | Pf growth 48h | Shiga toxin inh | Pf growth 96h
O=C(NCC(=O)N1CCN(S(=O)(=O)c2ccc3c(c2)OCCO3)CC1)c1ccccc1Cl | / | . | . | ? | / | ?
O=C(O)c1c2c(nc3ccccc13)-c1ccccc1CC2 | . | . | . | . | . | .
Nc1nc(-c2ccccc2)nc(-c2ccccc2O)n1 | / | . | ? | / | / | /
CCC(C)(C)n1nnnc1C(C(C)C)N(Cc1ccco1)Cc1cc2cc3c(cc2[nH]c1=O)OCO3 (stereo not given) | . | . | 22µM | ? | . | ?
CSc1ccc(/C=N/NC(=O)c2ccc(O)cc2)cc1 | 46.1 | . | . | . | 101.7 | ?
Cc1ccc(Cl)cc1N1CCN(c2ncnc3onc(C)c23)CC1 | / | . | / | / | / | /
CCSc1nnc(-c2cnn(-c3ccccc3)c2-n2cccc2)n1C | . | . | . | 10.4µM | . | /
Cc1ccc(/C=C/S(=O)(=O)NCC(=O)O)cc1 | . | . | . | . | . | .[1.15 µM]
CCOc1ccc2ncc3c(-c4ccccc4)nn(CC(=O)Nc4cccc(F)c4)c3c2c1 | / | . | / | / | / | /
O=C(Nc1ccc(F)cc1F)N1CCN(CCc2ccccc2)CC1 | . | . | . | 2.3µM | . | .
O=C(CSc1nc2ccccc2c(=O)n1-c1ccccc1)NCc1ccc2c(c1)OCO2 | . | . | . | ? | . | ?
CCOC(=O)c1c(NC(=O)c2nn(C)cc2[N+](=O)[O-])sc(C)c1C | . | . | 3.5µM | . | . | .
CCCC(=O)Nc1ccc(-c2cn3cccnc3n2)cc1 | 30.7 | . | . | . | 38.7 | .
CC1CCc2nn(CC(=O)NCc3ccc4c(c3)OCO4)cc2C1 (stereo not given) | . | . | . | . | . | .
O=C(Cc1ccc([N+](=O)[O-])cc1)NC1CCCCCC1 | . | . | ? | . | . | .
COC(=O)c1cn(NC(=O)c2cc([N+](=O)[O-])ccc2F)c(=O)c2ccccc12 | . | -96.9 | ? | . | . | .
CCOC(=O)c1nn(-c2c(C)n(C)n(-c3ccccc3)c2=O)cc1O | . | . | . | . | . | .
C=CC[C@H](CC(=O)N(CCO)Cc1ccccc1)C(=O)N[C@H](COC(=O)[C@H](CC=C)CC(=O)OC(C)(C)C)Cc1ccccc1 | / | . | 11µM | / | / | /
COc1ccccc1Cn1c(=S)[nH]c2cc(C(=O)N3CCN(c4ccccc4OC)CC3)ccc2c1=O | . | . | . | . | . | .
CNC(=S)N/N=C/c1c(C)c(C(=O)c2ccc(F)cc2)n2ccccc12 | . | . | . | 8.3µM | . | 3.3µM
COc1ccc(OCCCn2c(=O)oc3ccccc32)cc1 | 19 | . | . | . | . | .
CC(=O)c1ccc(OCCCC(=O)Nc2cc(S(=O)(=O)N3CCCCC3)ccc2C)cc1 | / | . | ? | ? | / | 13µM
COc1ccc(-c2c(-c3ccc(O)cc3O)n[nH]c2C(F)(F)F)cc1 | . | . | ? | ? | . | .
O=C(Oc1ccc(OC(=O)c2ccco2)c(S(=O)(=O)c2ccc(Cl)cc2)c1)c1ccco1 | . | . | . | . | . | 10.4µM
COc1cc([N+](=O)[O-])ccc1NC(=S)NNC(=O)c1ccc2c(c1)OCO2 | . | . | . | . | . | .
SMILES | CHX counter | HCMV antiviral | HCV inhibitor | Pf growth 48h | Shiga toxin inh | Pf growth 96h
COc1cc2c(cc1OC)C1=NC(=O)CN1C(SCc1ccccc1C)=N2 | . | ? | ? | ? | . | 12µM
N#CC1=C(N)SC(N)=C(C#N)C1c1ccnc2ccccc12 | . | . | . | . | . | /
COc1cc(NC(=O)Cn2c(C)cc(C)c(C#N)c2=O)cc(OC)c1 | / | . | / | / | / | /
CCC1Sc2ccc(S(=O)(=O)CCC(=O)Nc3c(Cl)cc(OC)cc3OC)cc2NC1=O (stereo not given) | . | . | ? | . | . | .
COc1ccc(C(=O)N/N=C(\C)c2ccc3c(c2)C2C=CCC2C(c2ccccc2)N3)cc1 (stereo not given) | 20.2 | / | . | 1.04µM | . | .
Cc1ccc(OCCSc2nc3ccccc3n2CC(=O)N2CCOCC2)c(C)c1 | / | . | / | / | / | /

Screening data deposited in PubChem BioAssay by National Center for Advancing Translational Sciences (NCATS).
